# ATXN2 expr inh = inhibitors of ATXN2 expression | HEK-293 ATXN2-luciferase reporter, luminescence, 24 h | Potency, µM (top dose mostly 57 µM), without a hit: at the top dose activity change, negative = inhibition, usual class: inhibitors | 360,000 compounds, 0.72% hits | AID 1745845; note: % is set by controls: 0 for no effect and ±100 for the full control effect; nearly all actives have a fitted effect of over 55% in size
#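 ATXN2-luciferase reporter cells (luciferase flanked by upstream and downstream ATXN2 gene portions) were treated 24 h at 37 °C with compounds at up to 57 uM. SteadyGlo luminescence gave expression; GF-AFC fluorescence gave viability.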
# DT40 TDP1 no CPT = qHTS for Inhibitors of human tyrosyl-DNA phosphodiesterase 1 (TDP1): qHTS in cells in absence of CPT; DT40 Tdp1-/- hTDP1 cells, no CPT, ATP luminescence, 48 h; 420,000 compounds, 15% hits; Potency, µM (doses to about 46.2 µM), without a hit: at the highest dose activity change, negative = growth inhibition, usual class: inhibitors; note: % is set by controls: 0 for no effect and ±100 for the full control effect; nearly all actives have a fitted effect of over 55% in size
#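 Readout: luminescence from CellTiter-Glo after 30 min in the dark at RT. Cells: DT40 Tdp1-/- with stable hTDP1, 400/well. Exposure: compounds alone, ≥48 hr, 37 °C.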
# TDP1 cell CPT = growth inhibition of DT40 Tdp1-/-;hTDP1 cells with camptothecin (screen for TDP1 inhibitors); chicken DT40 Tdp1-/-;hTDP1 cells + 20 nM CPT, ATP luminescence, 48 h; Potency, µM (series often up to 46.2 µM), for the others: top-dose activity change, negative = growth inhibition, most hits filed as inhibitors; 420,000 compounds, 12% hits; note: % is set by controls: 0 for no effect and ±100 for the full control effect; nearly all actives have a fitted effect of over 55% in size
#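 Chicken DT40 Tdp1-/- cells complemented with human TDP1, 400 cells/well, exposed to compounds plus 20 nM camptothecin for at least 48 h at 37 C; viability read as ATP content by CellTiter-Glo luminescence.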
# HepG2 tox = HepG2 cytotoxicity, counter-screen for TGF-b inhibitors; HepG2 CAGA-GFP viability, ATP luminescence, 18 h; 410,000 compounds, 0.76% hits; Potency, µM (titrated, usually from 46.1 µM), without a hit: at the highest dose activity change, negative = cytotoxicity, usual class: cytotoxic; AID 588856
#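 CellTiter-Glo luminescence gave cytotoxicity after 18 hours at 37 degrees C. The cells were HepG2 CAGA-GFP in 1% FBS DMEM, stimulated with 500 pg/mL TGF-beta after compound addition. %Activity was normalised to no-cell wells (complete cell-killing) and DMSO (no toxicity), and curves were fitted and classified.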
# ATXN viability = reduces viability in counter-screen for ATXN expression inhibitors; S2 cells (HEK-293 line with an ATXN2-luciferase reporter) viability, CellTiter-Fluor protease fluorescence, 24 h; Potency, µM (series often up to 56.7 µM), usual class: cytotoxic; 400,000 compounds, 0.49% hits; note: nearly all actives have a fitted effect of over 40% in size
# TGFb SMAD3 inh = TGF-b pathway inhibition; HepG2 CAGA-GFP TGF-b/SMAD3 reporter, GFP fluorescence, 18 h; TGF-beta stimulated, 500 pg/mL final; Potency, µM (doses to about 46.1 µM), for the others: top-dose activity, negative = inhibition, usual class: inhibitors; 410,000 compounds, 1.2% hits; AID 588855; note: % is set by controls: 0 for no effect and ±100 for the full control effect; nearly all actives have a fitted effect of over 65% in size
#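 Read-out: total well GFP (ex488/em500-530) summed from mean per-cell fluorescence. Cells: HEPG2 CAGA-GFP, 1% FBS DMEM, 18 h at 37 degrees C with 500 pg/mL final TGF-beta. Unstimulated wells served as the full-inhibition control; stimulated DMSO wells = 0%.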
# * hit, by the source's call; i = inactive; ? = inconclusive; / = no result shown. In the library only some 17% were active in any assay of this set; here they are far more common. Calls come from the whole dose curve; as a rule, active = well fitted curve in the direction sought with a large enough effect; inconclusive = small, poorly fitted or top-dose-only effect, or another doubt; inactive = no such curve, though single readings can be large; an effect the other way counts as inactive or inconclusive. Potency is the fitted concentration of half-maximal effect.
SMILES,ATXN2 expr inh,DT40 TDP1 no CPT,TDP1 cell CPT,HepG2 tox,ATXN viability,TGFb SMAD3 inh
CSc1ncc(Cl)c(C(=O)Nc2cccc(C)c2)n1,1.5%,-26.0%,-28.0%,1.9%,i,?
COc1ccccc1NC(=O)Cn1c(C)cc(C)c(C#N)c1=O,10.5%,10.9%,-4.7%,0.6%,i,0.0%
COc1ccc(S(=O)(=O)N2CCCCC2c2cc(C(=O)Nc3ccc4c(c3)OCO4)no2)cc1 (centres undefined),6.2%,14.6µM*,18.4µM*,-45.0%,?,11.7%
O=C(N/N=C/c1ccsc1)c1cc(-c2cccs2)nc2ccccc12,-20.1%,8.2µM*,10.3µM*,-16.2%,?,-2.9%
Cc1cc(C(=O)NNC(=O)C2CCCC2)c(C)o1,-6.0%,-19.0%,3.9%,3.7%,i,-4.2%
COc1ccccc1NC(=O)C1=C(C)Nc2nc(SCc3ccccc3)nn2C1c1cccs1 (centres undefined),/,14.6µM*,-100.6%,-7.2%,/,-1.3%
O=C(CCCCn1c(=O)c2ccccc2n(Cc2ccc(F)cc2)c1=O)NCc1ccco1,-20.2%,14.6µM*,16.4µM*,1.3%,?,-1.0%
CCOC(=O)c1c(NC(=O)c2ccoc2C)sc(C(=O)N(C)C)c1C,-10.6%,23.1µM*,-28.2%,-15.1%,i,-12.2%
c1nc(NCc2ccc3c(c2)OCO3)c2[nH]cnc2n1,/,?,?,-35.7%,/,-15.9%
CCc1ccc(N/C(N)=N/c2nc(CSc3ccccn3)cc(=O)[nH]2)cc1,-25.6%,16.4µM*,14.6µM*,-4.2%,i,9.7%
Cc1ccc(C(=O)N/C(=C\c2ccc(-c3ccc(Br)cc3)o2)C(=O)NCCCN(C)C)cc1,10µM*,3.26µM*,4.61µM*,4.47µM*,31.6µM*,7.08µM*
Clc1ccc(Cl)c(OCCCCN2CCNCC2)c1,-22.8%,?,5.8µM*,-46.5%,i,?
Clc1cccc(Cc2c(-c3ccccc3)nc3c4ccccc4ccn23)c1,44.7%,13µM*,?,-18.5%,?,?
Cc1occc1C(=O)Nc1ccc(OCc2ccccc2)cc1,55.0%,16.4µM*,-13.9%,-48.4%,i,-16.2%
OCc1cccc(-c2csc(C(O)c3ccco3)n2)c1 (centres undefined),14.0%,0.2%,?,-17.5%,i,1.0%
COC(=O)c1cc(NC(=O)Cn2ncc3c([nH]c4ccccc43)c2=O)cc(C(=O)OC)c1,4.5%,1.4%,7.8%,-20.6%,i,-2.2%
Cc1cc2cc(CCNC(=O)c3ccc(S(=O)(=O)N4CCOCC4)cc3)c(=O)[nH]c2cc1C,-23.9%,18.4µM*,16.4µM*,-20.9%,i,5.9%
CCOc1ccccc1NC(=O)C1CCCCN1S(=O)(=O)c1ccc(F)cc1 (centres undefined),-3.2%,20.6µM*,-28.1%,-2.2%,i,-53.1%
CCCCCCCCCCCCC(=O)N1CCCC[C@H]1CNC(=O)[C@@H](N)CCCCN,/,21.1µM*,13.3µM*,/,/,/
CCCCN1C[C@H](CSC)[C@@H](CC(=O)Nc2ccc(OC)cc2)C1=O,4.1%,?,-9.1%,3.0%,i,11.0%
CS(=O)(=O)N(CC(=O)Nc1cccc([N+](=O)[O-])c1)c1ccccc1F,/,-28.2%,0.6%,-10.5%,i,-19.4%
OCCN1CCN(c2ncnc3c2ncn3[C@H]2CN(Cc3cccc(C(F)(F)F)c3)C[C@@H](CO)O2)CC1,9.1%,?,?,-3.6%,?,29.6%
O=c1[nH]c2ccc(NCc3ccc(-c4ccccc4F)o3)cc2[nH]1,1.3%,18.4µM*,23.1µM*,-11.6%,i,-5.3%
COc1cccc(NC(=O)Cn2nnc(C(=O)Nc3cc(Cl)ccc3OC)c2N)c1,/,?,-0.6%,-5.6%,?,9.3%
COC(=O)c1ccc([C@@H]2C[C@H]3CN(Cc4cccnc4)C(=O)[C@]34CCCN24)cc1,11.9%,-23.9%,11.1%,2.2%,?,-4.7%
SMILES,ATXN2 expr inh,DT40 TDP1 no CPT,TDP1 cell CPT,HepG2 tox,ATXN viability,TGFb SMAD3 inh
CC1CN(c2ccc([N+](=O)[O-])nc2)CC(C)O1 (centres undefined),28.0%,9.4%,9.3%,-2.8%,?,-4.5%
C=CCOc1ccc(C(=O)O)cc1Cl,-1.3%,-11.4%,-17.6%,-10.3%,i,?
CC(C)CC(=O)Nc1nc2c(s1)CC(C(C)(C)C)CC2 (centres undefined),61.1%,14.6µM*,16.4µM*,-25.9%,i,-21.3%
Cc1ccc(NC(=O)CCNC(=O)c2ccc(Br)cc2)cc1S(=O)(=O)N1CCOCC1,-13.0%,?,-5.9%,-7.2%,?,-17.0%
C[C@H]1CN=C(Nc2ccccc2)N1CC1CCC1,9.8%,1.4%,-0.9%,0.4%,i,21.8%
COC(CNC(=O)c1cc(C)nn1-c1ccccc1)OC,-14.4%,-2.3%,-15.3%,-6.6%,i,-6.0%
COCCCNc1ncnc2c1sc1nc(-c3ccco3)c3c(c12)CC(C)(C)OC3,-15.3%,14.6µM*,?,-5.4%,i,4.4%
CCCNC(=O)c1cc(C2CCCCN2S(=O)(=O)c2ccc(OC)cc2)on1 (centres undefined),-10.8%,?,-37.8%,-4.1%,i,2.5%
COc1ccc(NC(=O)CN2C(=O)C(c3ccc(C(C)(C)C)cc3)=NC2(C)C)cc1Cl,/,-21.6%,-12.0%,-12.8%,/,/
CC(Oc1ccc(F)cc1)C(=O)Nc1cc(S(=O)(=O)N2CCCCC2)ccc1N1CCN(C)CC1 (centres undefined),-11.6%,?,23.1µM*,-37.1%,i,-23.3%
COc1ccc(C)cc1NC(=O)CN1C(=O)COc2ccc(S(=O)(=O)N3CCCCCC3)cc21,-14.9%,?,?,-2.7%,?,?
Clc1ccc2[nH]cc(-c3nnnn3-c3ccccc3)c2c1,-13.9%,?,20.6µM*,-11.7%,i,?
O=C(CCSc1ccccn1)c1ccccc1,9.2%,2.59µM*,2.31µM*,-22.5%,i,?
COc1cccc(Nc2nc(C)cc(C)c2C(N)=O)c1,-9.4%,-5.4%,-9.2%,0.4%,i,15.7%
Oc1ccc(/C=N/Nc2ccc(Cl)nn2)c(O)c1O,/,20.6µM*,?,-10.0%,?,?
O=C(C1CCN(c2ncnc3c2sc2cccc(F)c23)CC1)N1CCOCC1,?,29.1µM*,11.6µM*,-58.6%,?,?
COc1ccc(NC(=O)NNC(=O)c2ccccc2-n2cccc2)cc1OC,4.5%,-19.3%,0.9%,0.5%,i,20.1%
